Source: PubChem BioAssay (Broad Institute)
IDE exosite inh = exo-site inhibitors of human IDE, primary screen, biochemical, fluorescence anisotropy, probe displacement; purified IDE, FL-6b probe fluorescence polarization; active compounds read low; z-score at 20 µM; 17,000 compounds, 6.3% hits;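 active means z-score of -3 or lower, meaning strong loss of probe binding signal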;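 further: His-tagged human IDE residues 42-1019 made in E. coli with 30 nM FL-6b probe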
Target sequence (P14735 42-1019 limits assumed): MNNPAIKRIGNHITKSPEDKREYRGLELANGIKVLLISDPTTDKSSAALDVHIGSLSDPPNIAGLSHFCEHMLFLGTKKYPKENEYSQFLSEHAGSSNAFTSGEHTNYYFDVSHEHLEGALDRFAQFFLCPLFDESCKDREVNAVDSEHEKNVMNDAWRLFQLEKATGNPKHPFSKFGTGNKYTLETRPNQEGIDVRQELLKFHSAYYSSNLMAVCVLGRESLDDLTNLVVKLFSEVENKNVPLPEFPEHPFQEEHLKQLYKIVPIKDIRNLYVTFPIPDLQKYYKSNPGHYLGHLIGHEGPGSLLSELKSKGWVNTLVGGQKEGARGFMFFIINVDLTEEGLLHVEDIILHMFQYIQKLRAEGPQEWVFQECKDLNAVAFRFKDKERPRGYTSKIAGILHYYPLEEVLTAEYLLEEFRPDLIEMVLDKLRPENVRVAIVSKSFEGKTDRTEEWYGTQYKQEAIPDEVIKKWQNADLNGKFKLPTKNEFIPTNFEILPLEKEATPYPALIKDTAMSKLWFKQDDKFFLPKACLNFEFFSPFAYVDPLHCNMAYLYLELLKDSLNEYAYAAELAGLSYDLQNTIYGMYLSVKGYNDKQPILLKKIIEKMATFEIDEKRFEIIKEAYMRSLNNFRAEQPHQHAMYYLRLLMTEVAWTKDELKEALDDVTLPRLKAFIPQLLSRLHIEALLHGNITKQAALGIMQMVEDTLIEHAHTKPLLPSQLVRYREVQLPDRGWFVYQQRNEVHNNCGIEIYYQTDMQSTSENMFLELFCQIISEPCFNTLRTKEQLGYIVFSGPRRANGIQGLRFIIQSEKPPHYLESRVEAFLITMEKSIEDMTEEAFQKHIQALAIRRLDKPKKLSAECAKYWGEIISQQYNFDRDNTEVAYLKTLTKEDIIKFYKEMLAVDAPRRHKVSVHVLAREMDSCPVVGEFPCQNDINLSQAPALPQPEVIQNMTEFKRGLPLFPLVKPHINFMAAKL
Numbers without * were called inactive; ! = a repeat was not active. Shown is part of a subset that was picked to be rich in hits.

What do the screens show for `COc1ccccc1-c1ccc([C@H]2[C@H]3CN(C(=O)c4cccnc4)CCCCN3[C@H]2CO)cc1`?
IDE exosite inh: 0.57

What do the screens show for `C/C=C/c1ccc([C@H]2[C@@H](CO)N3CCCCN(S(=O)(=O)c4ccc(F)cc4)C[C@H]23)cc1`?
IDE exosite inh: 4.4

How did O=C(c1ccc(F)cc1)N1CCCCN2[C@@H](CO)[C@@H](c3ccc(C#CC4(O)CCCC4)cc3)[C@@H]2C1 do in these assays?
IDE exosite inh: 1.8

Results for O=C(Cc1ccccc1)N1CC(=O)N2[C@H](CO)[C@H](c3ccc(-c4cccc(F)c4)cc3)[C@@H]2C1 ?
IDE exosite inh: 0.84

What do the screens show for `Cc1ccccc1-c1ccc(C2[C@H]3CNC[C@@H]2N3Cc2cncnc2)cc1` (stereo partly drawn)?
IDE exosite inh: -1.3

How did N#C[C@H]1[C@H](c2ccc(-c3cccc(F)c3)cc2)[C@@H](CO)N1S(=O)(=O)c1cccc(F)c1 do in these assays?
IDE exosite inh: 1.7

Results for CN1c2ccc(Br)cc2[C@H]2[C@H](CCN2C(=O)CN2CCOCC2)[C@H]1CO ?
IDE exosite inh: 2.6

What do the screens show for `CC(C)CC#Cc1ccc([C@H]2[C@@H](CO)N3C(=O)CN(C(=O)NC4CCCCC4)C[C@@H]23)cc1`?
IDE exosite inh: -0.6

How did C[C@@H]1CCCCO[C@@H](CN(C)S(=O)(=O)c2cn(C)cn2)[C@@H](C)CN([C@H](C)CO)C(=O)c2cc(NC(=O)Nc3cccc4ccccc34)ccc2O1 do in these assays?
IDE exosite inh: -1.1

How did COc1cccc(-c2ccc([C@@H]3[C@@H](CO)N4CCCCN(C(=O)NC(C)C)C[C@@H]34)cc2)c1 do in these assays?
IDE exosite inh: -6*

What do the screens show for `COc1ccc(S(=O)(=O)N2C[C@H](O)COC[C@@H]3O[C@H](CC(=O)N[C@@H]4CCN(Cc5ccccc5)C4)CC[C@H]32)cc1`?
IDE exosite inh: 0.32

What do the screens show for `C[C@@H](O)C#Cc1ccc([C@H]2[C@H]3CN(C(=O)c4ccncc4)CCCCN3[C@H]2CO)cc1`?
IDE exosite inh: 0.17

Results for CC=Cc1ccc2n(c1=O)C[C@@H]1[C@@H](CO)[C@H](C(=O)N3CCOCC3)N(Cc3ccccc3)[C@H]21 (mixture of isomers) ?
IDE exosite inh: 0.67

How did Cc1cccc(S(=O)(=O)N2CCCCN3[C@H](C2)[C@@H](c2ccc(C#CC(C)C)cc2)[C@@H]3CO)c1 do in these assays?
IDE exosite inh: 2.1

How did N#C[C@H]1[C@H](c2ccc(-c3ccccc3F)cc2)[C@H](CO)N1C(=O)C1CC1 do in these assays?
IDE exosite inh: -2.4

What do the screens show for `CS(=O)(=O)N1CC(=O)N2[C@@H](CO)[C@H](c3ccc(C#Cc4ccc(F)cc4)cc3)[C@@H]2C1`?
IDE exosite inh: 0.17

How did CNC[C@H]1Oc2ccc(NS(=O)(=O)c3ccc(OC)cc3)cc2C(=O)N([C@H](C)CO)C[C@H]1C do in these assays?
IDE exosite inh: 0.39

How did O=C(C[C@H]1CC[C@H]2[C@@H](COC[C@H](O)CN2C(=O)c2cnccn2)O1)NCc1ccc(Cl)cc1 do in these assays?
IDE exosite inh: -1.3

What do the screens show for `O=C(Nc1cc(F)ccc1F)N1CC(=O)N2[C@H](CO)[C@@H](c3ccc(C#CC4CCCCC4)cc3)[C@@H]2C1`?
IDE exosite inh: 4.6

How did CCCC#Cc1ccc([C@@H]2[C@@H](CO)N3CCCCN(CC4CCOCC4)C[C@H]23)cc1 do in these assays?
IDE exosite inh: 0.69

What do the screens show for `CO[C@@H]1CN(C)C(=O)c2ccc(NS(=O)(=O)CC(F)(F)F)cc2OC[C@H](C)N(Cc2nccs2)C[C@H]1C`?
IDE exosite inh: 1.7

How did O=C(c1ccc(F)cc1)N1CC(=O)N2[C@H](C1)[C@H](c1ccc(-c3ccccc3F)cc1)[C@@H]2CO do in these assays?
IDE exosite inh: 4.9

How did O=C(Nc1cccc(F)c1)N1CC(=O)N2[C@H](C1)[C@@H](c1ccc(Br)cc1)[C@@H]2CO do in these assays?
IDE exosite inh: -0.8

How did Cc1ccc(CN2CC(=O)N3[C@@H](CO)[C@H](c4ccc(-c5cccnc5)cc4)[C@@H]3C2)cc1 do in these assays?
IDE exosite inh: -3.1*

What do the screens show for `COc1ccc(-c2ccc([C@@H]3[C@@H](C#N)N(C(=O)C4CCC4)[C@H]3CO)cc2)cc1`?
IDE exosite inh: 5.7

What do the screens show for `COc1ccc(NC(=O)N(C)C[C@@H]2OCCCC[C@H](C)Oc3ccc(NC(=O)c4ccncc4)cc3C(=O)N([C@H](C)CO)C[C@@H]2C)cc1`?
IDE exosite inh: 0.17

Results for CCOC(=O)c1cc2c(c(-c3cccc(-c4cccc(F)c4)c3)n1)[C@H](CCO)N(S(=O)C(C)(C)C)C2 (stereo partly drawn) ?
IDE exosite inh: -0.25

How did COc1ccc(NC(=O)N2CC(=O)N3[C@H](C2)[C@H](c2ccc(C4=CCCC4)cc2)[C@@H]3CO)cc1 do in these assays?
IDE exosite inh: 1.7

Results for Cc1ccccc1S(=O)(=O)N1CCCCN2[C@H](CO)[C@H](c3ccc(-c4cccnc4)cc3)[C@@H]2C1 ?
IDE exosite inh: 0.85

What do the screens show for `CN(C)CC#Cc1ccc([C@H]2[C@H]3CN(C(=O)CN(C)C)CCCCN3[C@H]2CO)cc1`?
IDE exosite inh: 4.6

How did CC(=O)N1CCCCN2[C@@H](CO)[C@H](c3ccc(-c4ccccc4)cc3)[C@@H]2C1 do in these assays?
IDE exosite inh: -0.87

Results for COCC(=O)N1CCCCN2[C@H](C1)[C@@H](c1ccc(C#Cc3ccc(OC)cc3)cc1)[C@@H]2CO ?
IDE exosite inh: 4.1

How did Cc1ccccc1-c1ccc([C@H]2[C@H](CO)N3CCCCN(C(=O)CN4CCOCC4)C[C@@H]23)cc1 do in these assays?
IDE exosite inh: -3.7*

Results for CN1CCN(C(=O)C[C@@H]2CC[C@@H]3[C@H](COc4ccc(NC(=O)C5CCOCC5)cc4C(=O)N3C)O2)CC1 ?
IDE exosite inh: 0.031

What do the screens show for `CN(C)C(=O)c1ccc(-c2ccc([C@H]3[C@@H](C#N)N(S(C)(=O)=O)[C@H]3CO)cc2)cc1`?
IDE exosite inh: -0.78

Results for CCCC#Cc1ccc([C@@H]2[C@H](CO)N3CCCCN(Cc4ccncc4)C[C@@H]23)cc1 ?
IDE exosite inh: 2.8

What do the screens show for `Cc1ccccc1-c1ccc(C2[C@@H]3CN(C(=O)Nc4cccc(F)c4)C[C@H]2N3)cc1` (stereo partly drawn)?
IDE exosite inh: -6.4*

Results for O=C(c1ccc(F)cc1)N1C[C@@H]2N[C@H](C1)C2c1ccc(-c2ccccc2F)cc1 (stereo partly drawn) ?
IDE exosite inh: -4.1*!

What do the screens show for `CN(C)C(=O)c1cccc(-c2ccc([C@H]3[C@H]4CN(C(=O)CC5CC5)CC(=O)N4[C@H]3CO)cc2)c1`?
IDE exosite inh: 5.3

What do the screens show for `CCS(=O)(=O)N1CCCCN2[C@@H](CO)[C@H](c3ccc(-c4ccccc4F)cc3)[C@@H]2C1`?
IDE exosite inh: 3.1

How did CCN1CC(=O)N2[C@H](CO)[C@@H](c3ccc(-c4ccccc4F)cc3)[C@H]2C1 do in these assays?
IDE exosite inh: 1.9

What do the screens show for `Cc1ccccc1-c1ccc([C@@H]2[C@@H](CO)N3CCCCN(CC4CC4)C[C@H]23)cc1`?
IDE exosite inh: -6.8*

How did CCCC#Cc1ccc([C@@H]2[C@H]3CN(S(C)(=O)=O)CCCCN3[C@H]2CO)cc1 do in these assays?
IDE exosite inh: 0.53

How did O=C(NC1CCCC1)N1CCCCN2[C@H](CO)[C@H](c3ccc(-c4ccccc4)cc3)[C@H]2C1 do in these assays?
IDE exosite inh: -5*

What do the screens show for `C/C=C/c1ccc([C@@H]2[C@H](CO)N(S(C)(=O)=O)[C@H]2CN(CC)C(=O)CC)cc1`?
IDE exosite inh: 6.7

Results for O=C(C[C@@H]1CC[C@H]2[C@@H](COC[C@@H](O)CN2C(=O)Nc2ccc(F)cc2)O1)NC1CCC1 ?
IDE exosite inh: -0.26

What do the screens show for `COc1ccccc1-c1ccc([C@@H]2[C@@H](CO)N(C(=O)C3CCC3)[C@H]2C#N)cc1`?
IDE exosite inh: -6.5*

How did O=C(Nc1ccccc1F)N1C[C@H]2[C@@H](c3ccccc31)[C@H](CO)N2C(=O)Cc1cccnc1 do in these assays?
IDE exosite inh: -0.85
